Test results as given in PubChem BioAssay.
For part of these data: Results with a measured potency or affinity are listed apart. Activity calls are given as the source filed them.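 Rule for the calls, unless noted: active = fitted half-maximal concentration within 10 nM to 100 µM, steepness 0.5 to 2, significant signal drop, low assay interference; inactive = the rest.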

Assays:
[1] = target: Cell division control protein 42 homolog (Homo sapiens) (UniProt P60953); assay: inhibition of fluorescent GTP binding to constitutively active Cdc42 – biochemical, multiplex bead flow cytometry, Bodipy-FL-GTP, dose response (AID 1333;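 active = fitted half-maximal concentration within the tested dose range, moderate curve steepness, a statistically real signal drop, and little compound fluorescence or tag-binding interference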)
Cell division control protein 42 homolog (Homo sapiens), sequence (P60953 whole entry, looked up): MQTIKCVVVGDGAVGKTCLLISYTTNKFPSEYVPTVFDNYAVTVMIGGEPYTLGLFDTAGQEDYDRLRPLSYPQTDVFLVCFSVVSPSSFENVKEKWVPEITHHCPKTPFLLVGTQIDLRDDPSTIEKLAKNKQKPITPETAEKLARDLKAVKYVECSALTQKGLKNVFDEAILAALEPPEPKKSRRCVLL

[2] = target: Cell division control protein 42 homolog (Homo sapiens) (UniProt P60953); assay: inhibition of fluorescent GTP binding to wildtype Cdc42 – biochemical, multiplex bead flow cytometry, Bodipy-FL-GTP, dose response (AID 1334;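 active = fitted half-maximal concentration within the tested range, moderate curve steepness, significant signal drop, and little compound fluorescence or bead-linkage interference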); conditions: bead-based flow cytometry, Bodipy-FL-GTP binding to GST-Cdc42; at 100 µM (top of the series) unless noted
[3] = target: GTPase HRas (Homo sapiens) (UniProt P01112); assay: Ras wt fluorescent GTP loading blockade – biochemical, wildtype, multiplex bead flow cytometry, dose response (AID 1335); conditions: bead-based flow cytometry, Bodipy-GTP binding to GST-Ras; at 100 µM (top of the series) unless noted
GTPase HRas (Homo sapiens), sequence (P01112 whole entry, looked up): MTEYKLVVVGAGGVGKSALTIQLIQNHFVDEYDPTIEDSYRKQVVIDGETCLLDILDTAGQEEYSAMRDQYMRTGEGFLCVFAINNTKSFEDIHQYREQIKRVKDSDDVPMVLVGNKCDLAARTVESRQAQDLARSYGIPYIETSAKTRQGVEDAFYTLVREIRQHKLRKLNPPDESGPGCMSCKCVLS

[4] = tested on: Ras-related protein Rab-7a (dog), GTP binding; assay: blockers of fluorescent GTP binding to Rab7 – biochemical, wildtype, multiplex bead flow cytometry, dose response (AID 1336; call rule not given here)
[5] = target: Ras-related C3 botulinum toxin substrate 1 (Homo sapiens) (UniProt P63000); assay: inhibition of wildtype Rac1 nucleotide loading – biochemical, multiplex bead flow cytometry, dose response (AID 1340;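 active = dose curve with midpoint inside tested range, moderate steepness, plateau gap beyond fit error, low compound glow and bead-link interference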); conditions: GST-Rac1 beads, Bodipy-FL-GTP binding; at 100 µM (top of the series) unless noted
[6] = target: GTPase HRas (Homo sapiens) (UniProt P01112); assay: blockade of GTP loading onto mutant Ras – biochemical, activated mutant, multiplex bead flow cytometry, dose response (AID 1341;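 active = dose-response curve with midpoint inside the tested range, moderate steepness, significant amplitude and little compound fluorescence or bead-attachment interference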;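 note: GST-tagged constitutively activated Ras mutant immobilized on beads and multiplexed with other GTPases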)

| SMILES | outcome [1] | fluorescence, percent of control (lower = inhibition) [2] [%] | GTP binding, percent of control [3] [%] | outcome [4] | GTP binding signal, raw median fluorescence (lower = inhibition) (MCF (arbitrary fluorescence units)) [5] | outcome [6] |
| --- | --- | --- | --- | --- | --- | --- |
| COC(=O)c1c(N2C(=O)[C@H]3[C@@H](C2=O)[C@]2(C(=O)Nc4c(C)cc(C)cc42)N2CCC[C@@H]32)sc(C)c1C | inactive | 45.1 | 97.2 | inactive | 238 | inactive |
| Cc1ccc(NCc2sc(C(=O)O)cc2C)cc1 | inactive | 63 | 86.6 | inactive | 35.4 | inactive |
| O=[N+]([O-])c1ccccc1/C=C/C=N/n1c(-c2ccco2)n[nH]c1=S | inactive | 28.1 | 72.9 | inactive | 221 | inactive |
| Cc1noc(NS(=O)(=O)c2ccc(NC(=O)CSc3nnc4c(n3)[nH]c3ccccc34)cc2)c1C | inactive | 21.2 | 32.7 | inactive | 41.2 | inactive |
| COc1ccccc1CCNCc1ccc(C(=O)O)s1 | inactive | 63 | 88.4 | inactive | 34.1 | inactive |
| S=C(NCCc1ccccc1)NC1CC1 | inactive | 36.3 | 79.2 | inactive | 253 | inactive |
| O=C(O)c1ccc(Nc2nc(-c3cc4ccccc4oc3=O)cs2)cc1O | inactive | 29.2 | 74.6 | inactive | 177 | inactive |
| O=c1c2ccccc2nc2c3ccccc3c(NCCO)nn12 | inactive | 27.1 | 65 | inactive | 165 | inactive |
| Cc1nnc(N2CCOCC2)c2nn(-c3ccccc3)c(C)c12 | inactive | 58.1 | 71.2 | inactive | 198 | inactive |
| Cn1nnnc1Sc1ncnc2scc(-c3ccc(F)cc3)c12 | inactive | 52.2 | 64.5 | inactive | 210 | inactive |
| COc1ccc(OC)c(S(=O)(=O)Nc2ccc(O)c(Sc3ncn[nH]3)c2)c1 | inactive | 48.6 | 65.1 | inactive | 189 | inactive |
| O=C(Nc1sc2c(c1C(=O)O)CCCCC2)c1ccccc1 | inactive | 29.3 | 74.3 | inactive | 201 | inactive |
| CCC(/C=C1\Sc2ccc(OC)cc2N1CCO)=C\c1sc2ccc(OC)cc2[n+]1CCO | inactive | 22.6 | 46.8 | inactive | 187 | inactive |
| Cn1cccc1/C=C1\SC(=S)N(NC(=O)c2ccccc2Cl)C1=O | inactive | 24.6 | 62.8 | inactive | 178 | inactive |
| CC(=O)Nc1ccc(N2C(=O)c3ccc(C(=O)Nc4nnc(SCc5ccc(F)cc5)s4)cc3C2=O)cc1 | inactive | 43.1 | 92.1 | inactive | 253 | inactive |
| Cc1ccc(Nc2n[nH]c(C)c2[N+](=O)[O-])c(C)c1 | inactive | 52.6 | 65.8 | inactive | 194 | inactive |
| COc1cc(NS(=O)(=O)c2ccc(Nc3nc(-c4ccccc4)cs3)cc2)nc(OC)n1 | inactive | 40.7 | 53.3 | inactive | 138 | inactive |
| Cc1cccc(CNc2nc(C)ccc2C(=O)O)c1 | inactive | 60.7 | 218 | inactive | 58 | inactive |
| O=C(CCc1nc2ccccc2[nH]c1=O)OCC(=O)N1CCc2ccccc21 | inactive | 36.8 | 82.6 | inactive | 280 | inactive |
| Cc1nnc2ccc(-c3cccc(NC(=O)c4ccc(Br)o4)c3)nn12 | inactive | 34.5 | 81.8 | inactive | 206 | inactive |
| CCC(=O)c1ccc(OCC(=O)O)c(OC)c1 | inactive | 46.1 | 121 | inactive | 64.7 | inactive |
| COc1cccc(CNCc2ccc(C(=O)O)s2)c1 | inactive | 61.9 | 84.8 | inactive | 32.9 | inactive |
| CCC(C)N1C(=O)/C(=C/c2c(NCCCOC(C)C)nc3c(C)cccn3c2=O)SC1=S (stereo not given) | inactive | 130 | 136 | inactive | 244 | inactive |
| C=CCN1C(=O)/C(=C/C=C2/N(CC)c3ccc(S(=O)(=O)N(C)C)cc3N2CC)SC1=S | inactive | 56.2 | 88.4 | inactive | 215 | inactive |
| C=CCc1ccccc1OCC(O)CN1CCN(C(=O)OCC)CC1 (stereo not given) | inactive | 48.3 | 60.5 | inactive | 194 | inactive |
| O=c1n(Cc2ccc(Cl)cc2)c2sc3c(c2c2ncnn12)CCCC3 | inactive | 78.9 | 126 | inactive | 146 | inactive |
| Cc1ccccc1OCCn1c(C)c(C(=O)O)c2ccccc21 | inactive | 61.5 | 205 | inactive | 64.3 | inactive |
| O=[N+]([O-])c1cc2oc3c(c2c(C=NCc2ccccc2)c1O)CCCC3 | inactive | 44.5 | 58.7 | inactive | 179 | inactive |
| CNC(=O)C(C)NS(=O)(=O)c1ccc(F)cc1 (stereo not given) | inactive | 50.9 | 66.5 | inactive | 236 | inactive |
| Cc1ccc(-n2c(SCc3cc(=O)n4ccsc4n3)nnc2-c2cccnc2)c(C)c1 | inactive | 79.6 | 157 | inactive | 178 | inactive |
